Hits are enriched below; roughly 2.6% of the tested compounds scored in any of these assays.
A3A deaminase – human APOBEC3A DNA deaminase inhibition | P31941 | recombinant A3A, FAM/TAMRA ssDNA deamination fluorescence | inhibition, % at 20 µM | 0.41% of 330,000 active | AID 493011;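 active = at least 40% inhibition at 20 µM here, with at most 30% in a related deaminase screen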;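 note: plate controls were A3A with DMSO for no effect and wells lacking A3A enzyme for full effect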
A3G deaminase – blocks human APOBEC3G single-stranded DNA deamination | recombinant A3G, ssDNA deamination FAM/TAMRA fluorescence | Q9HC16 | inhibition, % at 20 µM | 0.28% of 330,000 active;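 active = inhibition of at least 40% at 20 µM, with no more than 30% in the related APOBEC3A deaminase screen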;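 note: plate controls were DMSO wells with A3G for no effect and wells lacking A3G enzyme for full effect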
eIF4H inh – inhibitors of RNA binding by human eIF4H; eIF4H fluorescence polarization binding assay; AID 2012; Q15056; inhibition, % at 35 µM; 0.94% of 290,000 active;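 note: calls also rest on retests at 20 µM and on dose response follow-up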
PABP FP inh – blocks human PABP binding to poly(A) RNA. P11940. fluorescence polarization. calls only at 35 µM. 1% of 290,000 active. AID 2014;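 note: calls also rest on retests at 20 µM and on dose response follow-up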
PHOSPHO1 block – inhibitors of human PHOSPHO1 phosphatase | inhibition, % at 13.3 µM | AID 1565 | recombinant PHOSPHO1, absorbance phosphatase assay | 1.1% of 290,000 active; in the data active = inhibition above about 60%
PABP1 MLLE inh – blocks PAM2 peptide binding to the PABP1 MLLE domain. GST-MLLE / FITC-PAM2 fluorescence polarization. inhibition, % at 20 µM. 0.36% of 360,000 active. AID 588489; in the data active = inhibition above about 35%, passing the limit was not always enough;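 note: plate controls were DMSO wells with GST-MLLE for no effect and wells lacking GST-MLLE protein for full effect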
An asterisk follows results filed as active; i = inactive; ? = inconclusive; / = not tested or not shown; + = active, no number. Unless noted, the rule behind the calls is not given here.

SMILES	A3A deaminase	A3G deaminase	eIF4H inh	PABP FP inh	PHOSPHO1 block	PABP1 MLLE inh
CCCC(=O)Nc1nc(-c2ccc(Cl)s2)cs1	0	-5	-3	i	42	5
CCOCCCn1c(SCC(=O)Nc2ccc3[nH]c(=O)[nH]c3c2)nc2ccccc2c1=O	-2	-8	/	/	/	7
Cc1cnc(C(=O)OCc2nc3ccsc3c(=O)[nH]2)cn1	22	19	/	/	/	-12
Cc1cc2ccccc2n1CCNC(=O)C1CC1	0	2	112	+	25	20
Oc1cc2c(cc1O)[C@H]1c3ccc(O)c(O)c3OC[C@@]1(O)C2	-2	59*	/	/	/	31
Brc1ccc(-c2csc(NNC3=NCCCCC3)n2)cc1	1	1	8	i	88*	2
COc1cc(C(=S)N2CCOCC2)ccc1OC(=O)c1cccc(C)c1	-7	1	2	i	14	27
CCN(CC)c1nc2c(c(=O)[nH]c(=O)n2C)n1CCCc1ccccc1	-3	-1	0	i	45	0
COC1=CC(=NCl)C=CC1=NCl	/	/	/	/	/	41*
CCC(c1nnnn1CCOC)N(Cc1cc2cc(C)c(C)cc2[nH]c1=O)CC1CCCO1 (stereo not given)	2	0	-3	i	76*	5
Cc1ccc(C)n1-c1sc2c(c1C(=O)O)CCCC2	53	31	96	i	5	16
C=CCNC(=S)NNC(=O)c1csc(C)c1CC	3	3	-3	i	81*	-30
Cc1ccc(-n2nnnc2CNC(=O)C2CC(=O)N(c3ccccc3)C2)cc1C (stereo not given)	-2	-6	-14	i	34	7
CCOC(=O)N1CCN(C(=O)COc2ccc3c(c2)C(=O)CC(C)(C)O3)CC1	0	-4	?	+	-5	-4
COc1ccc(NC(=O)N2CCN(c3nc(-c4cccc(OC)c4)cs3)CC2)cc1	0	0	2	i	7	16
COc1cccc(/C=C2\C(=O)C(=O)c3ccccc32)c1	7	-2	-2	i	20	38*
COC(=O)c1cc(CNC(=O)c2ccc(N3CCCC3)c([N+](=O)[O-])c2)ccc1OC	-3	-4	22	+	19	4
CCOC(=O)CSc1c(-c2ccccc2)c2cc(Cl)ccc2[nH]c1=O	5	-2	+	i	11	5
COC(=O)C1=C(C)N(Cc2ccccc2)C(=NCc2cccc(C(F)(F)F)c2)N[C@H]1c1cccc(C(F)(F)F)c1	-2	-6	/	/	/	-16
COC(=O)c1ccc(NC(c2ccc(Cl)cc2)P(=O)(OC)OC)cc1 (stereo not given)	-1	-3	80*	+	-6	-3
O=C(O)c1ncc(Cl)c(Cl)c1Cl	-4	-4	-6	i	19	-26
COc1ccc(/C=N/NC2=NCCCCC2)c(OC)c1	-5	-7	+	+	4	-1
CC(=O)Nc1ccc2c(c1)C(=O)c1cccc(C(=O)O)c1-2	/	/	/	/	/	2
CCOC(=O)c1cc2c(ccn2C)n1CC(=O)N(Cc1ccccc1)c1ccccc1	-3	-6	12	i	-5	41*
CCN(CC)c1ccc(/C=N/N2C(=O)c3ccccc3C2=O)c(O)c1	0	-2	2	i	6	-3
SMILES	A3A deaminase	A3G deaminase	eIF4H inh	PABP FP inh	PHOSPHO1 block	PABP1 MLLE inh
CC1CCCCN1CC(=O)Nc1sc2c(c1C#N)CCC2 (stereo not given)	-1	-4	69*	+	8	-10
C[C@H](CO)N1C[C@H](C)[C@@H](CN(C)Cc2ccc(Oc3ccccc3)cc2)Oc2c(NC(=O)c3ccncc3)cccc2C1=O	0	5	/	/	/	14
COc1cc(/C=C2/SC(=S)N(CCC(=O)Nc3cccnc3)C2=O)cc(OC)c1OC	/	/	/	/	/	3
CC(=O)N(C)c1ccc(NC(=O)/C=C/c2ccccc2Cl)cc1	0	-3	-2	i	95*	-1
O=c1c(-c2cc3ccccc3o2)[n+]([O-])c2ccccc2n1OCc1ccccn1	-2	-4	85	+	15	2
COc1cc(OC)cc(C(=O)Nc2ccc(N3CCN(C(=O)c4cccs4)CC3)cc2)c1	1	-5	-8	i	33	19
O=C(CN1CCCc2ccccc21)NC(=O)NC1CCCCC1	-1	-5	37	i	36	-15
COC(=O)c1ccc(C(=O)OC)c(NC(=S)N2CCC(C(N)=O)CC2)c1	4	-14	7	i	50	7
CSc1ccccc1C(=O)NC1CCCC1	-2	-6	-1	i	70*	6

Source: PubChem
